Assay outcomes as filed in PubChem.
IL-1B inflam inh – qHTS for Inhibitors of Inflammasome Signaling: IL-1-beta AlphaLISA Primary Screen; THP-1 LPS/ATP IL-1B secretion, AlphaLISA, 16 h; hits give low values; activity change, % at 57.5 µM; hit rate 4.7% among 360,000; in the data active = activity change below about -50%; inconclusive = mostly about -30% to -49%
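THP-1 cells pretreated 1 hr with compounds (up to 57.5 uM final), then stimulated with LPS (250 ng/mL final) plus ATP (1.25 mM final); secreted IL-1B measured by AlphaLISA after 16 hr, decreased signal indicating inhibition.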
TDP1 cell CPT – qHTS for Inhibitors of human tyrosyl-DNA phosphodiesterase 1 (TDP1): qHTS in cells in presence of CPT | Potency, µM (titrated, usually from 46.2 µM), hits mostly inhibitors | chicken DT40 Tdp1-/-;hTDP1 cells + 20 nM CPT, ATP luminescence, 48 h | hit rate 12% among 420,000; also: nearly all actives have a fitted effect of over 55% in size
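Cell growth measured by CellTiter-Glo luminescence after a minimum 48 h, 37 C compound exposure with 20 nM CPT in Tdp1-knockout DT40 cells stably expressing hTDP1, seeded 400/well; qHTS titration format.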
HT1080 IDH1KD tx – qHTS for induction of synthetic lethality in tumor cells producing 2HG: qHTS for the HT-1080-IDH1KD cell line; Potency, µM (top dose mostly 46.1 µM), actives largely listed as cytotoxic; hit rate 2% among 360,000; HT-1080 IDH1 knockdown viability, ATP luminescence, 48 h; AID 686971, 2013
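Knockdown cells (IDH1KD HT-1080) received compounds 2 h after plating at 750 cells/well and were kept 48 h at 37 °C in 5% FBS RPMI. A CellTiter-Glo luminescence read gave % activity for curve fitting.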
HT1080NT lethal – qHTS for induction of synthetic lethality in tumor cells producing 2HG: qHTS for the HT-1080-NT fibrosarcoma cell line; HT-1080-NT fibrosarcoma viability, CellTiter-Glo ATP luminescence, 48 h; Potency, µM (series often up to 46.1 µM), hits mostly cytotoxic; hit rate 1.6% among 360,000; AID 686970, 2013;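 also: NT is the 2HG producing partner of a matched IDH1 knockdown line; nearly all actives have a fitted effect of over 55% in size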
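Viability by CellTiter-Glo luminescence after 48 h compound exposure at 37C of HT-1080-NT cells (750/well, RPMI, 5% FBS). % activity scaled between DMSO wells and medium-only wells, then curve-fitted and categorized by curve class.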
TDP1 cell noCPT – qHTS for Inhibitors of human tyrosyl-DNA phosphodiesterase 1 (TDP1): qHTS in cells in absence of CPT. DT40 Tdp1-/- hTDP1 cells, no CPT, ATP luminescence, 48 h. Potency, µM (doses to about 46.2 µM), actives largely listed as inhibitors. hit rate 15% among 420,000. AID 686978, 2013; also: nearly all actives have a fitted effect of over 55% in size
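Readout: luminescence from CellTiter-Glo after 30 min in the dark at RT. Cells: DT40 Tdp1-/- with stable hTDP1, 400/well. Exposure: compounds alone, ≥48 hr, 37 °C.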
Large screens that a line does not name were inactive; ! = repeats disagree. In the library only some 19% were active in any assay of this set; here they are far more common. Unless noted, calls follow the shape of the dose curve; as a rule, active = well fitted curve in the direction sought with a large enough effect; inconclusive = small, poorly fitted or top-dose-only effect, or another doubt; inactive = no such curve, though single readings can be large; an effect the other way counts as inactive or inconclusive.

N#CCn1c(CCl)nc2ccccc2c1=O	IL-1B inflam inh -56, TDP1 cell CPT 4.6µM, TDP1 cell noCPT 2.6µM
CCc1ccc2nc(N3CCC(C(=O)N4CCC5(CC4)OCCO5)CC3)sc2c1	TDP1 cell CPT 12µM, HT1080NT lethal inconclusive, TDP1 cell noCPT 16µM
Cc1cccn2c(=O)cc(COc3cccc(NC(=O)COc4ccc(F)cc4)c3)nc12	TDP1 cell CPT inconclusive, TDP1 cell noCPT 8.2µM (no result: IL-1B inflam inh, HT1080 IDH1KD tx, HT1080NT lethal)
c1ccc2sc(C3(NCC4CC4)CCCCC3)cc2c1	TDP1 cell CPT 16.4µM, TDP1 cell noCPT 13µM (no result: IL-1B inflam inh, HT1080 IDH1KD tx, HT1080NT lethal)
c1ccc2sc(C3(N4CCCC4)CCCCC3)cc2c1	TDP1 cell CPT inconclusive, TDP1 cell noCPT 20.6µM (no result: IL-1B inflam inh, HT1080 IDH1KD tx, HT1080NT lethal)
COC(=O)C(O)(c1ccc(NC(=S)NC(=O)c2ccc(Cl)cc2Cl)cc1)C(F)(F)F (centres undefined)	TDP1 cell CPT inconclusive, TDP1 cell noCPT 14.6µM
O=C1NC(=O)N(c2ccccc2)C(=O)/C1=C\c1ccccc1[N+](=O)[O-]	TDP1 cell CPT 23µM
Cc1nn(Cc2ccccc2Cl)c(C)c1C(=O)OCC(=O)NC1CCCC(C)C1C (centres undefined)	TDP1 cell CPT 21µM, TDP1 cell noCPT 23µM
Cc1ccc(Cl)cc1N1CCN(C(=O)C2CCN(S(=O)(=O)c3ccc4c(c3)oc(=O)n4C)CC2)CC1	TDP1 cell CPT 1.16µM, TDP1 cell noCPT 0.731µM (no result: IL-1B inflam inh, HT1080 IDH1KD tx, HT1080NT lethal)
CCN(CC)CCNC(=O)c1c(O)c2ccccc2n(Cc2ccccc2)c1=O	TDP1 cell CPT 18µM, HT1080 IDH1KD tx inconclusive, HT1080NT lethal inconclusive, TDP1 cell noCPT 16µM
CN1C2CCC1C(C(=O)O)C(O)C2 (centres undefined)	none
CCCCOP(=O)(OCCCC)C(O)c1ccc(F)cc1 (centres undefined)	TDP1 cell noCPT inconclusive
CCn1c(C(=O)N2CCC(C(=O)N3CCC4(CC3)OCCO4)CC2)cc2sccc21	none
O=C(c1ccccc1)N1CCN(c2ccccc2)CC1	TDP1 cell noCPT 23µM
c1ccc(C2(N3CCCCC3)CCCCC2)cc1	none
CCCN(CCC)CCc1c[nH]c2ccc(C(N)=O)cc12	none (no result: IL-1B inflam inh)
N#CCCn1cc(C(=O)Nc2ccccc2Br)c(-c2ccc3c(c2)OCCO3)n1	TDP1 cell noCPT inconclusive
Cc1ccc(NC(=O)COC(=O)CCc2c[nH]c3ccccc23)cc1[N+](=O)[O-]	TDP1 cell CPT inconclusive
Cc1ccc(N)cc1Cl	none
CCOC(=O)CNC(=O)CNC(=O)C(Cc1ccc(N(CCCl)CCCl)cc1)NC(C)=O (centres undefined)	IL-1B inflam inh inconclusive, TDP1 cell CPT 1.3µM, TDP1 cell noCPT 1.64µM
CCOC(=O)c1nsnc1NCCCl	none
CC(C)C(=O)Nc1ccc(S(=O)(=O)N2CC3CC(C2)c2cccc(=O)n2C3)cc1 (centres undefined)	none
COc1cccc(CNCCc2ccccc2)c1OC	none
Cc1ccc(-n2c(O)c(C=NCCC3=CCCCC3)c(=O)[nH]c2=O)cc1	none
OC(CN1CCC(c2c[nH]c3ccccc23)CC1)C(F)(F)F (centres undefined)	none
O=C(CI)c1ccc(Cl)cc1	none (no result: IL-1B inflam inh, HT1080 IDH1KD tx, HT1080NT lethal)
O=c1[nH]c2ccccc2n1C1CCN(Cc2ccc(-c3nc4ccc(F)cc4nc3-c3ccccc3)cc2)CC1	IL-1B inflam inh -61, TDP1 cell CPT 4.1µM, HT1080 IDH1KD tx inconclusive, HT1080NT lethal 21µM, TDP1 cell noCPT 6.5µM
Cc1ccccc1NC(=NCCCN1CC1)Nc1ccccc1C	IL-1B inflam inh inconclusive, TDP1 cell CPT 2.1µM, HT1080 IDH1KD tx inconclusive, TDP1 cell noCPT 5.2µM
COc1ccc(N2C(=O)NC(=O)/C(=C/c3ccc([N+](=O)[O-])s3)C2=O)cc1	TDP1 cell CPT 15µM, TDP1 cell noCPT 6.5µM
